The nature of test [1]: qHTS assay for small molecule agonists of the antioxidant response element (ARE) signaling pathway measured by Nrf2-dependant transcriptional activity (AID 720636; active = well fitted curve in the direction sought with a large enough effect in the repeat runs; an effect the other way counts as inactive or inconclusive; note: % of control where 0% means no effect). Put shortly:
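Quantitative HTS format in HepG2 cells stably expressing an ARE-luciferase reporter; 16 hr compound treatment at 37 C, luciferase signal detected with ONE-Glo.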
For orientation: In qHTS, concentration-response curves come from the screen itself.

A short description of test [2]: qHTS assay for small molecule agonists of the antioxidant response element (ARE) signaling pathway measured by Nrf2-dependant transcriptional activity - cell viability counter screen (AID 720653; active = well fitted curve in the direction sought with a large enough effect in the repeat runs; an effect the other way counts as inactive or inconclusive; note: % is set by controls: 0 for no effect and ±100 for the full control effect). The settings on record: ARE-bla HepG2 viability, CellTiter-Glo ATP luminescence, 16 h; max response: stronger effect = lower value. Put shortly: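 ARE-bla HepG2 cells (2,000/well) rested 5 hrs at 37C/5% CO2, then exposed to compounds in DMSO for 16 hrs. Viability was read in the same wells as intracellular ATP by luminescence, 30 min at room temperature after reagent addition.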

Test [3] has as its target T1, Hexokinase-4 (Homo sapiens) + Glucokinase regulatory protein (Homo sapiens) (UniProt P35557+Q14397). Kind of test: qHTS assay for inhibitors of recombinant human GCK-GKRP interaction: Diaphorase-coupled assay (AID 743205). Put shortly:
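GST-GCK (10 nM) with FLAG-GKRP (10 nM), 5 mM glucose and 0.4 mM ATP in pH 7.6 Hepes; compounds preincubated 20 min with substrate. G6PDH/diaphorase coupling converts resazurin to resorufin, read kinetically (ex 525/em 590 nm) for 30 min.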

Test [4] addresses T1, Hexokinase-4 (Homo sapiens) + Glucokinase regulatory protein (Homo sapiens). Kind of test: qHTS assay for inhibitors of recombinant human GCK-GKRP interaction: ADP-Glo assay (AID 743206).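 Note: plate controls were DMSO plus enzyme for no effect and no enzyme for full effect.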 Put shortly:
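Pin-transferred compounds meet a 15 nM GST-GCK/15 nM FLAG-GKRP/2 uM S6P mix (dispense concentrations). ATP is then added to 0.4 mM final with 5 mM glucose, and the reaction runs 60 min at room temperature. ADP is quantified luminescently.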

Test [5] can be described thus: qHTS Assay for Identifying Gametocytocidal Compounds (AID 743244).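 Note: % is set by controls: 0 for no effect and ±100 for the full control effect; actives lower the fluorescent signal which means gametocytes are killed.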 The settings on record: P. falciparum 3D7 stage III-V gametocytes, alamarBlue, 72 h; max response: stronger effect = lower value. The method, boiled down: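 Compounds are pinned into medium, gametocytes (stage III–V, 3D7, 20,000 cells/well) added, and plates held 72 h at 37 °C in 5% CO2. AlamarBlue follows for 24 h before fluorescence reading.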

Test [6] can be described thus: qHTS assay for cell viability of HEK293 cells (AID 743288). Note: % is set by controls: 0 for no effect and ±100 for the full control effect; nearly all actives have a fitted effect of over 50% in size. The conditions noted are these: ATP luminescence (CellTiter-Glo), 18 h; max response: stronger effect = lower value. Put shortly: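 After 18 h compound exposure at 37 C, parental HEK293 cells (2,000/well) are lysed with CellTiter-Glo and luminescence is read following 30 min at room temperature.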
Test [7] can be described thus: qHTS assay for cell viability of the p53RE-bla HCT-116 cell line (AID 743292). Note: % is set by controls: 0 for no effect and ±100 for the full control effect; nearly all actives have a fitted effect of over 55% in size. Put shortly: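 Viability of compound-treated p53RE-bla HCT-116 cells is taken from ATP-dependent luciferase luminescence. Treatment lasts 16 h at 37 C after a 5 h settling period; detection follows 30 min at room temperature.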
Test [8] in a line: qHTS assay for measurement of the activity of small molecule inhibitors on Zika virus induced Caspase-3 activity in human iPSC derived neural progenitor cells (hNPCs) (AID 1224857). Note: % of control where 0% means no effect; nearly all actives have a fitted effect of over 65% in size. The method, boiled down: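 Pretreat hNPCs with compound 1 h; infect ZIKV 2 FFU/cell; 6 h 37 C, 5% CO2; Caspase-Glo 3/7, 30 min RT; luminescence; normalize to no-virus and virus-only wells.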
Test [9] in a line: qHTS assay for measurement of the activity of small molecule inhibitors on Zika virus induced Caspase-3 activity in human astrocytoma cells (AID 1224859).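 Note: plate controls were ZIKV-infected untreated cells for no effect and uninfected cells for full effect.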 The method, boiled down:
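Human SNB-19 astrocytoma cells in RPMI 1640 with 10% FBS receive compound one hour ahead of Zika virus at 2 FFU/cell. After 6 h infection, caspase-3/7 activity is detected by Caspase-Glo luminescence.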

Test [10] is described as follows: qHTS assay to identify small molecule inhibitors of chordoma cells - UCH-2 (AID 1259356). Note: % is set by controls: 0 for no effect and ±100 for the full control effect.
A short description of test [11]: qHTS assay to identify small molecule inhibitors of chordoma cells - UCH-1 (AID 1259355). Note: % is set by controls: 0 for no effect and ±100 for the full control effect; nearly all actives have a fitted effect of over 55% in size. Put shortly:
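A 48hr growth-inhibition format: each drug tested at 15 concentrations together with added auranofin, camptothecin, doxorubicin, rubitecan and topotecan, with cell viability quantified as CellTiter-Glo luminescence.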

The target in test [12] is T1, Hexokinase-4 (Homo sapiens) + Glucokinase regulatory protein (Homo sapiens). The experiment in a line: qHTS assay for inhibitors of recombinant human GCK-GKRP interaction: HTRF assay (AID 743207).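 Note: 0% = DMSO with GCK present and -100% = DMSO wells lacking GCK.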 The method, boiled down:
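GST-GCK and FLAG-GKRP (5 nM each) were combined with 2 uM S6P in pH 7.1 Hepes/MgCl2/KCl/DTT buffer, then compound and anti-FLAG XL665/anti-GST K antibodies were added. After 60 min at room temperature, HTRF 665/615 nm emission was read.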

The nature of test [13]: qHTS profiling for inhibitors of Plasmodium falciparum (3D7) proliferation (AID 743322; call rule not given here;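 note: infected erythrocytes exposed to compound for 72 h before lysis; 100% = DMSO vehicle wells and 0% = 0.29 µM artemisinin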). The conditions noted are these: P. falciparum 3D7 proliferation; at 28.7 µM (top of the series) unless noted. The method, boiled down:
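Parasite DNA was quantified by SYBR Green I fluorescence (ex 485, em 535 nm) after overnight lysis in saponin/Triton buffer at room temperature. Cultures at 0.3% parasitemia and 2.5% hematocrit were first exposed to compound for 72 h at 37 C; signals were normalised to artemisinin (0.29 uM) and vehicle wells.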

Test [14] is described as follows: qHTS profiling for inhibitors of Plasmodium falciparum (DD2) proliferation (AID 743323; call rule not given here). The conditions noted are these: lower = more inhibition; at 28.7 µM (top of the series) unless noted. The method, boiled down: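 Parasite DNA quantified by SYBR Green fluorescence (ex 485, em 535 nm) after saponin/Triton lysis and overnight dark incubation. Cultures: 0.3% parasitemia, 2.5% hematocrit, 72 h, 37 C; data scaled between DMSO and 0.29 uM artemisinin.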

Test [15] in a line: qHTS profiling for inhibitors of Plasmodium falciparum (HB3) proliferation (AID 743324).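 Note: 100% = DMSO vehicle wells and 0% = artemisinin-treated control wells.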 The settings on record: Plasmodium falciparum HB3 blood-stage proliferation; at 28.7 µM (top of the series). The method, boiled down:
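SYBR Green fluorescence (485 ex/535 em) of lysed cultures, incubated overnight at room temperature in the dark, quantifies parasite DNA. Infected erythrocytes at 0.3% parasitemia and 2.5% hematocrit were exposed 72 h; values normalized to DMSO and 0.29 uM artemisinin controls.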

Values joined by “and” are separate entries in the source; they are usually repeats but may differ in a detail not shown here. Equal entries are not always repeated. Inconclusive results are not listed. Active and inactive are the calls of the source. Unless noted, calls come from the whole dose curve; as a rule, active = well fitted curve in the direction sought with a large enough effect; inconclusive = small, poorly fitted or top-dose-only effect, or another doubt; inactive = no such curve, though single readings can be large; an effect the other way counts as inactive or inconclusive.

T1 sequence (P35557 whole entry, looked up): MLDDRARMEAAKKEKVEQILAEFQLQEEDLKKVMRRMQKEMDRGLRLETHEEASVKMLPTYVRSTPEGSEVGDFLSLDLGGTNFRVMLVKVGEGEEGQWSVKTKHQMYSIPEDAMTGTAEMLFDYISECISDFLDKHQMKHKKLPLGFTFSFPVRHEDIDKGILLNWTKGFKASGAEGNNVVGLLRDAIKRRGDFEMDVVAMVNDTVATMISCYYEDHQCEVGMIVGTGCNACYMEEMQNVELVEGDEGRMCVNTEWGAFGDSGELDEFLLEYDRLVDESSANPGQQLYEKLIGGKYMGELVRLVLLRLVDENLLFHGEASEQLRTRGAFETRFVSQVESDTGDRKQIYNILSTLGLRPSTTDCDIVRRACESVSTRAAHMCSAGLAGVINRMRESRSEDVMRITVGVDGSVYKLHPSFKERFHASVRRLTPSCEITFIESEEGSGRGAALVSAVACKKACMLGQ
T1 sequence (Q14397 whole entry, looked up): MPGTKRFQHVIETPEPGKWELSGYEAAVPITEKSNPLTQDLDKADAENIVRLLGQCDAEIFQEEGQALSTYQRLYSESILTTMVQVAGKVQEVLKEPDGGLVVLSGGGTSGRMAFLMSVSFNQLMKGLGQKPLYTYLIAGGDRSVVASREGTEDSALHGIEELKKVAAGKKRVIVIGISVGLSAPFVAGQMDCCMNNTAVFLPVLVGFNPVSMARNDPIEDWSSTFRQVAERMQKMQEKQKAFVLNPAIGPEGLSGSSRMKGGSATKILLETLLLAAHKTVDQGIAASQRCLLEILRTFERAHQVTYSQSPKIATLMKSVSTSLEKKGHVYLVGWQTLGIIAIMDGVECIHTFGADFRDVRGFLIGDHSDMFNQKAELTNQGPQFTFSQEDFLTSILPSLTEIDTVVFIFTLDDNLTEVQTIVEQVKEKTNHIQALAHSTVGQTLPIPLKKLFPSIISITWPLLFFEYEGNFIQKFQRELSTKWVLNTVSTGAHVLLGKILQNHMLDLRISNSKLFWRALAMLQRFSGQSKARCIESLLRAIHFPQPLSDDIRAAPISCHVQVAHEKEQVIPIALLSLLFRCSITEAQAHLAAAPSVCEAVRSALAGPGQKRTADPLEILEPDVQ

`C[C@]12C=CC(=O)C=C1CC[C@H]1[C@@H]3C[C@@H](O)[C@](O)(C(=O)CO)[C@@]3(C)C[C@H](O)[C@@]12F`: the result in [1], in test [3], in test [4], in test [7], in [8] and in test [9] was inactive. Besides, the max response in test [2] was -0.0511% (inactive); in test [5] it was 20.4% (inactive) and -3.94% (inactive); in [6], -7.12% (inactive). The Potency result in [10] was “inactive”.

As for `c1ccc2c(c1)CCCC2C1=NCCN1` (stereo unspecified), the outcome in test [3], in test [4], in [8] and in test [9] was inactive. Further, the max response in test [5] is -2.52% (inactive) and 13.8% (inactive). Also, the Potency entry in [11] and in [10] was “inactive” in each case.

As for `CCCCNc1ccc(C(=O)OCCN(C)C)cc1`, the result in test [3], in test [4], in [8] and in test [9] was inactive. Further, the max response in test [5] was -1.47% (inactive) and 12.4% (inactive). Further, the Potency entry in [11] and in test [10] was “inactive” in each case.

Turning to `CN(C)C(=O)Oc1ccc[n+](C)c1`, the outcome in test [3], in test [4], in [8] and in [9] was inactive. The max response in test [5] was -5.59% (inactive) and 6.64% (inactive). For the same compound, the Potency result in test [11] and in [10] was “inactive” throughout.

For `CCOC(=O)C1=C(C)NC(C)=C(C(=O)OC)C1c1cccc(Cl)c1Cl` (stereo unspecified), the outcome in test [3], in test [4], in [8] and in test [9] was inactive. In addition, the max response in [5] is 21.2% (inactive) and 4.35% (inactive). Also, the Potency result in test [11] and in test [10] was “inactive” throughout.

In the case of `C[C@@H](O)[C@H]1C(=O)N2C(C(=O)O)=C(SCCN=CN)C[C@H]12`, the result in test [3], in [4], in test [8] and in test [9] was inactive. Also, the max response in test [5] is 3.85% (inactive) and 8.18% (inactive). In addition, the Potency entry in test [11] and in test [10] was “inactive” in each case.

As to `CCCN(CCC)CCc1cccc2c1CC(=O)N2`, the outcome in [3], in test [4], in test [8] and in [9] was inactive. For the same compound, the Potency entry in test [12] and in test [10] was “inactive” throughout. In [5], the max response is 3.57% (inactive) and 20.6% (inactive).

Turning to `Cc1nc2ccccn2c(=O)c1CCN1CCC(C(=O)c2ccc(F)cc2)CC1`, the outcome in test [3], in test [4], in test [8] and in [9] was inactive. In addition, in test [5], the max response was 14.2% (inactive). Besides, the Potency result in test [11] and in test [10] was “inactive” in each case.

With `Cc1ccc(/C(=C\CN2CCCC2)c2ccccn2)cc1`, the max response in test [5] is 24.5% (inactive) and 21.6% (inactive). Also, the outcome in [8] and in [9] was inactive. Also, the Potency result in [11] and in test [10] was “inactive” each time.

As for `NC(N)=NC(=O)Cc1c(Cl)cccc1Cl`, the outcome in [3], in test [4], in [8] and in [9] was inactive. Moreover, in [5], the max response is 5.89% (inactive) and 26.9% (inactive). Moreover, the Potency entry in test [11] and in test [10] was “inactive” each time.

Turning to `CCNC(=O)N1CCN(CCCC(c2ccc(F)cc2)c2ccc(F)cc2)CC1`, the result in test [3], in [4], in [8] and in test [9] was inactive. The max response in [5] is -23% (inactive) and -10.4% (inactive). Besides, the Potency result in [11] and in test [10] was “inactive” each time.

For `CN1CCN(C2=Nc3ccccc3Oc3ccc(Cl)cc32)CC1`, the outcome in test [3], in [4], in [8] and in [9] was inactive. The max response in [5] is 15.1% (inactive) and -7.99% (inactive). The Potency result in test [11] and in test [10] was “inactive” throughout.

For the compound `Cc1ccc(Cl)c(Nc2ccccc2C(=O)O)c1Cl`, the outcome in [3], in [4], in test [8] and in [9] was inactive. Besides, in test [5], the max response is -8.31% (inactive) and 12.8% (inactive). Besides, the Potency result in test [11] and in test [10] was “inactive” each time.

For `c1cc(CN2CCCCC2)cc(OCCCNc2nc3ccccc3s2)c1`, the result in [3], in test [4], in [8] and in test [9] was inactive. Besides, the max response in test [5] was -9.42% (inactive). In addition, the Potency entry in test [11] and in test [10] was “inactive” in each case.

On to `CN/C(=C\[N+](=O)[O-])NCCSCc1ccc(CN(C)C)o1`, for which the max response in test [5] was 33.4% (inactive). In addition, the outcome in [8] and in test [9] was inactive. Besides, the Potency entry in [11] and in test [10] was “inactive” throughout.

With `CC(N=C(NC#N)Nc1ccncc1)C(C)(C)C` (stereo unspecified), the result in test [3], in [4], in [8] and in [9] was inactive. For the same compound, the max response in test [5] was 14.1% (inactive) and -10.9% (inactive). Further, the Potency entry in test [11] and in test [10] was “inactive” in each case.

With `CCC(=O)c1ccc2c(c1)N(CCCN(C)C)c1ccccc1S2`, the result in test [3], in test [4] and in test [9] was inactive. For the same compound, the Potency result in test [11] and in [10] was “inactive” each time.

As to `COC(=O)C1=C(C)NC(C)=C(C(=O)OC(C)(C)CN(C)CCC(c2ccccc2)c2ccccc2)C1c1cccc([N+](=O)[O-])c1` (stereo unspecified), the outcome in test [3], in [4], in test [8] and in [9] was inactive. Further, the max response in test [5] is 7.33% (inactive) and 12.6% (inactive). In addition, the Potency result in test [11] and in test [10] was “inactive” each time.

With `CNCCC(Oc1ccccc1OC)c1ccccc1` (stereo unspecified), the outcome in test [3], in test [4], in test [8] and in test [9] was inactive. Besides, the Potency entry in test [12], in test [11] and in test [10] was “inactive” each time. For the same compound, the max response in test [5] was 19.3% (inactive). The remaining parasite growth % (stronger effect = lower value) in [13] stood at 104%. The same compound came in with an activity, percent of control in test [14] of 48%. In addition, the remaining proliferation (% of control), lower = more inhibition in [15] is 91.8%.

`CCCOc1ccccc1-c1nc2n[nH]nc2c(=O)[nH]1`: the result in [3], in test [4], in test [8] and in test [9] was inactive. In addition, the max response in test [5] is -5.53% (inactive) and 14.3% (inactive). Besides, the Potency entry in test [11] and in test [10] was “inactive” in each case.

For the origin of these results see PubChem BioAssay (NCATS).
